The source of these data is PubChem BioAssay (NCATS).

Assay [1] in a line: qHTS profiling for inhibitors of Plasmodium falciparum proliferation (AID 504749).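 As to activity, negative = inhibition: 0% = DMSO vehicle and full inhibition = artemisinin control.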 As to all read-outs here: nearly all actives have a fitted effect of over 60% in size. To be noted: P. falciparum in erythrocytes, SYBR Green DNA, 72 h; for activity, negative = inhibition: at 28.7 µM (top of the series). A digest of the protocol: (§1)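 Quantitative HTS: compounds pinned into medium, infected erythrocytes added (0.3% parasitemia, 2.5% hematocrit), 72 h culture at 37 C under 5% CO2. Saponin/Triton lysis with SYBR Green I, overnight RT, then fluorescence read.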
For orientation: In qHTS, concentration-response curves come from the screen itself.

In assay [2] the test system is 3D7. The assay is described as above. To be noted: P. falciparum in erythrocytes, SYBR Green DNA, 72 h; series mostly up to 28.7 µM. A digest of the protocol:
as §1

In assay [3] the test system is 7G8. Described as above. To be noted: P. falciparum in erythrocytes, SYBR Green DNA, 72 h; series mostly up to 28.7 µM. A digest of the protocol:
as §1

The test system of assay [4] is AA1029. The assay is described as above. To be noted: P. falciparum in erythrocytes, SYBR Green DNA, 72 h; series mostly up to 28.7 µM. The procedure, abridged: as §1
Assay [5] relates to ATS189. The description is as above. To be noted: P. falciparum in erythrocytes, SYBR Green DNA, 72 h; series mostly up to 28.7 µM. A digest of the protocol: as §1
For assay [6], the system named is AS120. The description is as above. As to conditions: P. falciparum in erythrocytes, SYBR Green DNA, 72 h; series mostly up to 28.7 µM. The procedure, abridged:
as §1

Structures are written as SMILES. “And” between values parts separate entries of the source, which are not always exact repeats. Identical values can stand only once. Results filed as inconclusive are left out. Values without a mark were called inactive. The source made the active and inactive calls. Calls follow the shape of the dose curve; as a rule, active = well fitted inhibition curve with a large enough effect; inconclusive = small, poorly fitted or top-dose-only effect; inactive = flat fitted curve, though single readings scatter.
Potency is read from the fitted curve at half-maximal effect.

Take `CC(C)(C)CC(C)(C)c1ccc(O)cc1`: in assay [1] (parasite line A), the activity, negative = inhibition is -18.1%. Moreover, the Potency result in assay [2], in assay [4] and in assay [5] was “inactive” throughout. The Potency in assay [3] was 12.6 µM (active).

With `Cc1ncc(CNC(=O)N(CCCl)N=O)c(N)n1`, the activity, negative = inhibition in assay [1] (parasite line A) was 6.89%; in assay [1] (parasite line B), 3.28%. The Potency result in assay [2], in assay [3], in assay [4], in assay [6] and in assay [5] was “inactive” throughout.

For `CCC1(C2=NCCN2)Cc2ccccc2O1` (stereo not given), the figures for the activity, negative = inhibition in assay [1] (parasite line A) and in assay [1] (parasite line B) were 5.76% and 6.35%, respectively. Also, the Potency entry in assay [2] is “inactive”. The results for the Potency in assay [4] and in assay [5] were 11.2 µM (active) and 7.94 µM (active), respectively.

Take `NCCc1cc(O)c(O)cc1O`: the activity, negative = inhibition in assay [1] (parasite line A) was 7.16%; in assay [1] (parasite line B) it was 11.4%. The Potency entry in assay [2], in assay [3], in assay [4], in assay [6] and in assay [5] was “inactive” throughout.

For `OCCOc1ccccc1`, the activity, negative = inhibition in assay [1] (parasite line A) is 10.1%; in assay [1] (parasite line B), 6.31%. For the same compound, the Potency result in assay [2], in assay [3], in assay [4], in assay [6] and in assay [5] was “inactive” in each case.

For `C#CCOC(C(=O)OCCN(C)C)(c1ccccc1)c1ccccc1`, the activity, negative = inhibition was -0.224% in assay [1] (parasite line A) and 7.7% in assay [1] (parasite line B). In addition, the Potency entry in assay [2], in assay [6] and in assay [5] was “inactive” in each case. Moreover, in assay [3], the Potency was 10 µM (active).

Turning to `c1ccc(C2CC2)c(OCC2=NCCN2)c1`, the activity, negative = inhibition in assay [1] (parasite line A) was 6.76%; in assay [1] (parasite line B), 4.47%. Further, the Potency result in assay [2], in assay [4], in assay [6] and in assay [5] was “inactive” each time.

Consider `CC[C@@H](CO)NC(=O)[C@@H]1C=C2c3cccc4[nH]cc(c34)C[C@H]2N(C)C1`, for which the activity, negative = inhibition is 17.2% in assay [1] (parasite line A) and 1.58% in assay [1] (parasite line B). Further, the Potency result in assay [2], in assay [4], in assay [6] and in assay [5] was “inactive” throughout.

`Nc1ccncc1`: the activity, negative = inhibition in assay [1] (parasite line A) is 15.2%; in assay [1] (parasite line B), 1.68%. Further, the Potency entry in assay [2], in assay [3], in assay [4], in assay [6] and in assay [5] was “inactive” throughout.

Take `CC[N+]1(C)CCCC(OC(=O)C(O)(c2ccccc2)c2ccccc2)C1` (stereo not given): the activity, negative = inhibition is -4.88% in assay [1] (parasite line A) and 2.86% in assay [1] (parasite line B). Also, the Potency entry in assay [2], in assay [3], in assay [4], in assay [6] and in assay [5] was “inactive” in each case.

For `CN1C[C@H](CNC(=O)OCc2ccccc2)C[C@@H]2c3cccc4c3c(cn4C)C[C@H]21`, the Potency was 7.08 µM (active) in assay [1] (parasite line A); 5.01 µM (active) in assay [3]; 6.31 µM (active) in assay [4]; 10 µM (active) in assay [6]; 10 µM (active) in assay [5].

For the compound `Clc1cccc(N2CCNCC2)c1`, the activity, negative = inhibition was 9.32% in assay [1] (parasite line A) and 8.49% in assay [1] (parasite line B). Also, the Potency entry in assay [2], in assay [4], in assay [6] and in assay [5] was “inactive” in each case.

As to `Oc1ccc(Cl)cc1Cc1ccccc1`, the activity, negative = inhibition in assay [1] (parasite line A) was -17.6%. Moreover, the Potency in assay [3] is 2 µM (active); in assay [6], 8.91 µM (active).

For the compound `C[C@]12C/C(=C/O)C(=O)C[C@@H]1CC[C@@H]1[C@@H]2CC[C@@]2(C)[C@H]1CC[C@]2(C)O`, the activity, negative = inhibition in assay [1] (parasite line A) is -16.2%. Moreover, the Potency entry in assay [2], in assay [4], in assay [6] and in assay [5] was “inactive” each time.

Turning to `CN1C(=S)CN=C(c2ccccc2)c2cc(Cl)ccc21`, the activity, negative = inhibition in assay [1] (parasite line A) was -4.94%; in assay [1] (parasite line B) it was 2.35%. The Potency entry in assay [2], in assay [3], in assay [4], in assay [6] and in assay [5] was “inactive” in each case.

As for `c1ccc2c(c1)OCC(C1=NCCN1)O2` (stereo not given), the activity, negative = inhibition is -17.7% in assay [1] (parasite line A) and -17.9% in assay [1] (parasite line B). In addition, the Potency entry in assay [4], in assay [6] and in assay [5] was “inactive” throughout.

In the case of `Oc1cccc2cccnc12`, the figures for the activity, negative = inhibition in assay [1] (parasite line A) and in assay [1] (parasite line B) were 4.36% and -11.6%, respectively. Further, the Potency result in assay [2], in assay [3], in assay [4], in assay [6] and in assay [5] was “inactive” each time.

On to `CC(C)NCC(O)c1ccccc1Cl` (stereo not given), for which the Potency in assay [1] (parasite line B) was 11.2 µM (active); in assay [3] it was 4.47 µM (active); in assay [4], 4.47 µM (active); in assay [6] it was 12.6 µM (active).

Regarding `CC(C)(C)NCC(O)c1cc(Cl)c(N)c(Cl)c1` (stereo not given), in assay [1] (parasite line A), the activity, negative = inhibition is -4.99%. Moreover, the Potency result in assay [2] was “inactive”. The Potency in assay [3] was 7.94 µM (active).

On to `c1ccc2c(c1)Nc1ccccc1S2`, for which the Potency in assay [2] is 4.47 µM (active). In addition, in assay [6], the Potency result is “inactive”.

Regarding `Oc1cc(Cl)ccc1Oc1ccc(Cl)cc1Cl`, the Potency is 11.2 µM (active) in assay [1] (parasite line A); 5.01 µM (active) in assay [1] (parasite line B); 11.2 µM (active) in assay [2]; 1.12 µM (active) in assay [3]; 7.94 µM (active) in assay [4]; 3.98 µM (active) in assay [6]. The Potency in assay [5] was 7.08 µM (active).

On to `CC1OC(C)OC(C)O1` (stereo not given), for which the activity, negative = inhibition is 8.9% and 17.9% in assay [1] (parasite line A); 12.4% and 13.9% in assay [1] (parasite line B). Moreover, the Potency result in assay [2], in assay [3], in assay [4], in assay [6] and in assay [5] was “inactive” throughout.

In the case of `Cc1ccc(S(=O)(=O)N[C@@H](CCCCN)C(=O)CCl)cc1`, the Potency in assay [1] (parasite line A) was 7.08 µM (active); in assay [3], 8.91 µM (active); in assay [4], 10 µM (active); in assay [6], 11.2 µM (active).

Turning to `CCOC(=O)C1(c2ccccc2)CCN(CCC(C#N)(c2ccccc2)c2ccccc2)CC1`, the Potency in assay [1] (parasite line A) was 2.51 µM (active); in assay [1] (parasite line B) it was 3.16 µM (active); in assay [2] it was 2.51 µM (active); in assay [3], 2.24 µM (active); in assay [4] it was 3.16 µM (active); in assay [6], 2.24 µM (active). Besides, in assay [5], the Potency was 3.55 µM (active).

Take `CC(=O)[C@H]1CC[C@H]2[C@@H]3CC[C@H]4C[C@H](O)CC[C@]4(C)[C@H]3C(=O)C[C@]12C`: the activity, negative = inhibition in assay [1] (parasite line A) is 10.2%; in assay [1] (parasite line B) it was 12.3%. Further, the Potency result in assay [2], in assay [3], in assay [4], in assay [6] and in assay [5] was “inactive” each time.

As to `Cc1ccc(-c2nc3ccc(C)cn3c2CC(=O)N(C)C)cc1`, the activity, negative = inhibition was -4.35% in assay [1] (parasite line A) and -1.84% in assay [1] (parasite line B). Further, the Potency entry in assay [2], in assay [3], in assay [4], in assay [6] and in assay [5] was “inactive” throughout.

`CCCC1CCCCN1` (stereo not given): the results for the activity, negative = inhibition in assay [1] (parasite line A) and in assay [1] (parasite line B) were 5.52% and 3.92%, respectively. Also, the Potency result in assay [2], in assay [3], in assay [4], in assay [6] and in assay [5] was “inactive” throughout.

Regarding `CCN(CC)CCN1C(=O)CN=C(c2ccccc2F)c2cc(Cl)ccc21`, the activity, negative = inhibition was -1.62% in assay [1] (parasite line A) and -4.36% in assay [1] (parasite line B). Besides, the Potency entry in assay [2] and in assay [6] was “inactive” throughout.
